According to PubChem BioAssay (NCI):
The panel holds about 79,000 compounds, 15% with a hit somewhere; the sample as a whole holds those more often. Calls of active or inactive are those of the source. Rule as the data show it: active = growth inhibition above about 70%; inactive = the rest.

Experiments:
[1] = NCI Yeast Anticancer Drug Screen. Data for the rad52 strain (AID 147);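 also: 0% = growth of vehicle-treated control cultures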; details: S. cerevisiae rad52 mutant growth inhibition, active compounds read high
Procedure, shortened: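 DNA repair-defective yeast; compound exposure; growth scored against vehicle controls.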

[2] = NCI Yeast Anticancer Drug Screen. Data for the wt1 strain (AID 149);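 also: 0% = growth of vehicle-treated wt1 cultures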; details: S. cerevisiae wt1 strain (SPY 50644) growth inhibition, active compounds read high
Procedure, shortened: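 Each compound is tested on wt1 yeast and the loss of growth versus vehicle gives the inhibition value.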

[3] = NCI Yeast Anticancer Drug Screen. Data for the rad50EPP+ strain (AID 151);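 also: 0% = growth of vehicle-treated control cultures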; details: S. cerevisiae rad50 mutant strain, active compounds read high
Procedure, shortened: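 rad50EPP+ yeast treated with test compounds. Readout: growth vs vehicle control.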

[4] = NCI Yeast Anticancer Drug Screen. Data for the mgt1 strain (AID 153); details: S. cerevisiae mgt1 mutant growth inhibition, active compounds read high
Procedure, shortened: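 Growth inhibition relative to vehicle controls was scored for the mgt1 yeast strain after compound exposure.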

[5] = NCI Yeast Anticancer Drug Screen. Data for the rad50 strain (AID 155);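 also: 0% = growth of vehicle-only cultures of the same strain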; details: S. cerevisiae rad50 strain growth inhibition, active compounds read high
Procedure, shortened: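 Vehicle-treated cultures provide the reference for the growth inhibition reported for compound-exposed, repair-deficient yeast.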

[6] = NCI Yeast Anticancer Drug Screen. Data for the mec2-1 strain (AID 157); details: S. cerevisiae mec2-1 strain, active compounds read high
Procedure, shortened: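 Growth inhibition is read against vehicle-treated controls after compound exposure of the mec2-1 yeast strain, which is defective in DNA damage repair or cell cycle control.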

[7] = NCI Yeast Anticancer Drug Screen. Data for the rad14 strain (AID 159);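 also: 0% = growth of vehicle-treated control cultures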; details: S. cerevisiae rad14 strain growth inhibition, active compounds read high
Procedure, shortened: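 Inhibition of growth is reported for a repair-deficient yeast mutant following compound treatment, calculated relative to cultures that received vehicle.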

[8] = NCI Yeast Anticancer Drug Screen. Data for the sgs1 mgt1 strain (AID 161);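 also: 0% = growth of cultures given vehicle only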; details: S. cerevisiae sgs1 mgt1 strain, active compounds read high
Procedure, shortened: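 Growth of a repair-deficient yeast mutant was monitored after compound treatment and expressed as inhibition relative to vehicle-treated cultures.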

[9] = NCI Yeast Anticancer Drug Screen. Data for the CLN2oe strain (AID 163);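 also: 0% = growth of vehicle-only control cultures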; details: S. cerevisiae CLN2oe strain, active compounds read high
Procedure, shortened: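 Compound-treated yeast; growth vs vehicle ctrl = % inhibition. Genetically altered strain (cell-cycle control).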

[10] = NCI Yeast Anticancer Drug Screen. Data for the cln2 rad14 strain (AID 165);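 also: 0% = growth equal to vehicle treated cultures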; details: S. cerevisiae cln2 rad14 strain, active compounds read high
Procedure, shortened: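 Growth inhibition, relative to vehicle-treated controls, is the read-out. The test organism is a yeast strain with defined genetic alterations, cln2 rad14.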

[11] = NCI Yeast Anticancer Drug Screen. Data for the bub3 strain (AID 167); details: S. cerevisiae bub3 mutant strain, active compounds read high
Procedure, shortened: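 Mutant yeast screening strain plus compound; vehicle-treated cultures serve as the 0% inhibition reference.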

[12] = NCI Yeast Anticancer Drug Screen. Data for the wt2 strain (AID 169); details: S. cerevisiae wt2 strain growth inhibition, active compounds read high
Procedure, shortened: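 Compound exposure of yeast; growth compared with vehicle controls; inhibition reported.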

[13] = NCI Yeast Anticancer Drug Screen. Data for the mlh1 strain (AID 171);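 also: 0% = growth of vehicle-treated control cultures of the same strain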; details: S. cerevisiae mlh1 strain growth inhibition, active compounds read high
Procedure, shortened: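 Compounds are applied to a genetically altered yeast strain, and its growth is compared with that of vehicle-treated cultures to give percent inhibition.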

[14] = NCI Yeast Anticancer Drug Screen. Data for the sgs1 strain (AID 173);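 also: 0% = growth of vehicle-only control cultures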; details: S. cerevisiae sgs1 mutant, active compounds read high
Procedure, shortened: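 Compounds applied to genetically altered yeast; growth compared with vehicle-treated cultures to give % inhibition.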

[15] = NCI Yeast Anticancer Drug Screen. Data for the mlh1 rad18 strain (AID 175); details: S. cerevisiae mlh1 rad18 strain growth inhibition, active compounds read high
Procedure, shortened: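 Cells of a genetically altered yeast strain, deficient in DNA damage repair, were treated with compound. Their growth was then compared with that of vehicle-treated cultures to give inhibition.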

[16] = NCI Yeast Anticancer Drug Screen. Data for the rad18 strain (AID 177); details: S. cerevisiae rad18 mutant growth inhibition, active compounds read high
Procedure, shortened: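 Compounds are applied to a repair-deficient yeast strain, and growth is compared with that of vehicle-treated cultures to give percent inhibition.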

[17] = at 5.0 µM (retest, dose inferred, filed as 0.5)
[18] = at 50.0 µM (retest, dose inferred, filed as 5.0)

Measured: growth inhibition

CC(C)(C)c1nc2c(o1)C(=O)c1ccccc1C2=O
inactive: [1]; at 1.2 µM -27% | [1]; at 3.7 µM -22% | [1]; at 11.0 µM 20% | [2]; at 1.2 µM -30% | [2]; at 3.7 µM -20% | [2]; at 11.0 µM -5% | [2]; at 33.0 µM 63% | [3]; at 1.2 µM -19% | [3]; at 3.7 µM -17% | [3]; at 11.0 µM -7% | [4]; at 1.2 µM -21% | [4]; at 3.7 µM -16% | [4]; at 11.0 µM 19% | [5]; at 1.2 µM -56% | [5]; at 3.7 µM -15% | [5]; [17] 23% | [5]; at 11.0 µM 32% | [6]; at 1.2 µM 11% | [6]; at 3.7 µM 15% | [6]; [17] 14% | [6]; at 11.0 µM 27% | [6]; at 33.0 µM 57% | [7]; at 1.2 µM -15% | [7]; at 3.7 µM -5% | [7]; at 11.0 µM 13% | [8]; [17] 32% | [9]; at 1.2 µM -3% | [9]; at 3.7 µM -8% | [9]; at 11.0 µM 6% | [9]; at 33.0 µM 65% | [10]; [17] 3% | [10]; [18] 42% | [11]; at 1.2 µM -3% | [11]; at 3.7 µM 12% | [11]; [17] 52% | [11]; at 11.0 µM 36% | [12]; at 1.2 µM -41% | [12]; at 3.7 µM -26% | [12]; at 11.0 µM 32% | [13]; at 1.2 µM -6% | [13]; at 3.7 µM -3% | [13]; at 11.0 µM 25% | [14]; at 1.2 µM 7% | [14]; at 3.7 µM -10% | [14]; at 11.0 µM 36% | [15]; [17] 21% | [16]; at 1.2 µM -25% | [16]; at 3.7 µM -14% | [16]; at 11.0 µM 4%
active: [1]; at 33.0 µM 89% | [1]; at 100.0 µM 98% | [2]; at 100.0 µM 95% | [3]; at 33.0 µM 87% | [3]; at 100.0 µM 97% | [4]; at 33.0 µM 75% | [4]; at 100.0 µM 95% | [5]; at 33.0 µM 90% | [5]; [18] 91% | [5]; at 50.0 µM 85.2% | [5]; at 100.0 µM 97% | [6]; [18] 77% | [6]; at 50.0 µM 94% | [6]; at 100.0 µM 94% | [7]; at 33.0 µM 79% | [7]; at 100.0 µM 98% | [8]; [18] 70% | [8]; at 50.0 µM 93.3% | [9]; at 100.0 µM 96% | [10]; at 50.0 µM 92.1% | [11]; at 33.0 µM 87% | [11]; [18] 90% | [11]; at 50.0 µM 93% | [11]; at 100.0 µM 97% | [12]; at 33.0 µM 72% | [12]; at 100.0 µM 94% | [13]; at 33.0 µM 81% | [13]; at 100.0 µM 96% | [14]; at 33.0 µM 88% | [14]; at 100.0 µM 95% | [15]; [18] 86% | [15]; at 50.0 µM 91.5% | [16]; at 33.0 µM 77% | [16]; at 100.0 µM 95%
